Source: PubChem BioAssay (several laboratories)
Rows were chosen to be rich in hits. Some 3.5% of all compounds tested hit in one or more screens of this group.
Myeloid diff 2 – myeloid differentiation induction. hit rate 1% among 360,000. AID 624256. calls only at 10 µM. ER-HoxA9 myeloid progenitors, lysozyme-GFP differentiation, flow cytometry;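 active = normalized GFP-positive differentiation at or above the plate's own cutoff, the solvent-only control mean plus 3 SD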;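 also: cells exposed to compound for four days before flow analysis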
ATG4B inhibitor – ATG4B (human) cysteine protease inhibition. inhibition, % at 8.33 µM. ATG4B cleavage of LC3-PLA2, NBD-HPC fluorescence, 1 h. hit rate 0.51% among 340,000. AID 504462; in the data active = inhibition above about 40%
Target sequence (Q9Y4P1 whole entry, looked up): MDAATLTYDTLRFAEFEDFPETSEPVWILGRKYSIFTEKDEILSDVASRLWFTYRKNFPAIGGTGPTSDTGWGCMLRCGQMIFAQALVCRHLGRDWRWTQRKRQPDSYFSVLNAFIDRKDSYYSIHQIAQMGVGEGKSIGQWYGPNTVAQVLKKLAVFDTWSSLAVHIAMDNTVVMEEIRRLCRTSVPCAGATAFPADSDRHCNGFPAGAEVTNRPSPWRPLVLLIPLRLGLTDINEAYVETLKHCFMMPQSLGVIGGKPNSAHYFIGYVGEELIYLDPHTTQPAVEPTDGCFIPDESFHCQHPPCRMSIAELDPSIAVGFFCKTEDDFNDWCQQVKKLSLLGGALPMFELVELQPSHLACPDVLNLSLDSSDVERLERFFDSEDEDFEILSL
CHRM1 antagonist – blocks human M1 muscarinic receptor; CHO-K1 hM1, Fluo-8 calcium fluorescence, ACh EC80 antagonist; inhibition, % at 3 µM; hit rate 1.3% among 360,000; AID 588852;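 active = percent inhibition above its own plate's cutoff, namely the mean of that plate's compound wells plus 3 SD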;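 also: peak over basal fluorescence ratio during 140 s after agonist addition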
M1 ag – activates human CHRM1 receptor; P11229; CHO-K1 hM1, Fluo-8 calcium fluorescence, agonist mode; 0% DMSO, 100% acetylcholine EC100; activation, % at 3 µM; hit rate 0.33% among 360,000; AID 588814;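 active = activation above the run's mean compound activation plus 3 SD, cut at about 16% in these data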;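 also: peak over basal fluorescence ratio within a 140 s kinetic read after compound addition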
SKN-1 inh – blocks SKN-1 activity in C. elegans | C. elegans VP596 Pgst-4::GFP/RFP ratio, acrylamide-induced, 24 h | inhibition, % at 21.8 µM | hit rate 0.49% among 360,000 | AID 624304;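 active = interference check ratio from 0.5 to 1.5 plus GFP to RFP signal ratio inhibition reaching or exceeding a fixed threshold, cut at about 30% in these data, passing the limit was not always enough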
M1 PAM – human CHRM1 positive allosteric modulation; P11229; AID 588819; hit rate 0.088% among 360,000; activation, % at 3 µM; CHO-K1 hM1, Fluo-8 calcium fluorescence, ACh EC20; 0% = ACh EC20, 100% = maximal ACh; in the data active = activation above about 19%, passing the limit was not always enough
Myeloid diff CP1 – myeloid differentiation induction; hit rate 2% among 2,300; calls only; AID 651706; shares compounds with Myeloid diff 2; ER-HoxA9 myeloid progenitors, GFP/Mac1 double-positive flow;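 active = share of green or green-and-red cells above 9 and 9% in run 1 or 4 and 3% in run 2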
GFP autofluor – flagged as fluorescent in myeloid differentiation counter-screen; shares compounds with Myeloid diff 2; ER-HoxA9 myeloid progenitors, no estrogen, GFP autofluorescence flow cytometry; vehicle wells 0%, positive control 100%; fluorescence response, % (test concentration not listed); hit rate 7.4% among 2,300; AID 651707;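 active = over 5% cells positive for green fluorescent reporter, or over 2% positive for both it and APC stain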
Each line names hits and unclear results; the compound was inactive in the other large screens (follow-up assays come after a bar, where shown).

CCC(C)[C@H](NC(=O)[C@@H]1Cc2c([nH]c3ccccc23)C2c3ccccc3C(=O)N21)C(=O)NCC1CCCO1 (some centres undefined)	Myeloid diff 2 active | Myeloid diff CP1 inactive | GFP autofluor inactive
O=C(C1CCCCN1S(=O)(=O)c1ccccc1)N1CCCCC1 (centres undefined)	Myeloid diff 2 active | Myeloid diff CP1 inactive | GFP autofluor inactive
O=C(CSC1=NS(=O)(=O)c2cc(Cl)ccc2N1)NCCc1ccccc1	none
CN(C(=O)c1cccc(NC(=O)Cc2cccc(NC(=O)C3CCN(C(=O)c4ccccc4)CC3)c2)c1)C1CCCC1	none
CC(=O)NC(c1ccccc1)c1nc(-c2ccc3ccccc3c2)cs1 (centres undefined)	none (no result: ATG4B inhibitor)
COc1ccc(Br)cc1CN1CCN(C(=O)c2cccc(F)c2)CC1	none (no result: Myeloid diff 2)
COc1ccc(/C=N/NC(=O)c2ccccc2O)cc1CN1CCOCC1	none
Cn1ccc2c(-c3ccc(C(N)=O)cc3)cc3c(c21)C1CCC3C1 (centres undefined)	none (no result: ATG4B inhibitor)
Cc1ccc(-c2nc(SCC(=O)NCC3CCCO3)c(-c3ccc(C)cc3)[nH]2)cc1 (centres undefined)	none | Myeloid diff CP1 inactive | GFP autofluor inactive
CCOC(=O)c1c(NC(=O)CNCCOC)sc2c1CCCC2	none | Myeloid diff CP1 inactive | GFP autofluor inactive
CC(OC(=O)c1ccc(=O)n(Cc2ccccc2)n1)C(=O)Nc1cccc(Cl)c1 (centres undefined)	none
O=C(CSc1nc2ncc(Br)cc2[nH]1)Nc1ccc2c(c1)OCO2	none
Cc1cn([C@H]2C[C@H](O)[C@@H](CNCc3cnc(N4CCOCC4)nc3)O2)c(=O)[nH]c1=O	none (no result: ATG4B inhibitor)
CC(C)CCNC(=O)C(Cc1ccccc1)NS(=O)(=O)c1ccc2c(c1)c(=O)n(C)c(=O)n2C (centres undefined)	Myeloid diff 2 active | Myeloid diff CP1 inactive | GFP autofluor inactive
Cc1nc(SCC(=O)NCC2CCCO2)c2c3c(sc2n1)CCC3 (centres undefined)	none
CC1CCN(C(=O)COc2ccc3ccccc3c2Br)CC1	none (no result: ATG4B inhibitor)
CC(C)N(C(=S)Nc1ccc(S(=O)(=O)N2CCOCC2)cc1)c1ccccc1	none
COc1ccc(NC(=O)N(C)C[C@H]2Oc3ccc(NC(=O)Nc4c(C)noc4C)cc3C(=O)N([C@H](C)CO)C[C@H]2C)cc1	none
CC(C)Cc1ccc(CN2CCCC(NC(=O)c3nn(C)c(=O)c4ccccc34)C2)cc1 (centres undefined)	none
CCOC(=O)C1CCCN(S(=O)(=O)c2c(C)noc2C)C1 (centres undefined)	none (no result: Myeloid diff 2)
CC(=O)Nc1ccc(NC(=O)c2ccnn2C)cc1	none
COc1ccccc1C(=O)NCCC(=O)N1CC(C)OC(C)C1 (centres undefined)	none
CC1CCN(CC(=O)Nc2ccccc2C#N)CC1	Myeloid diff 2 active | Myeloid diff CP1 inactive | GFP autofluor inactive
C[C@H](CO)N1C[C@H](C)[C@H](CN(C)Cc2ccncc2)Oc2cc(-c3ccccc3F)ccc2S1(=O)=O	none (no result: ATG4B inhibitor) | Myeloid diff CP1 inactive | GFP autofluor inactive
CC(C)OCc1c(C(=O)Nc2nccs2)oc2ccccc12	none
O=C1NC(=O)c2cc(NC(=O)C3CCCO3)ccc21 (centres undefined)	none | Myeloid diff CP1 inactive | GFP autofluor inactive
COC(=O)c1ccccc1NC(=O)COC(=O)C1CCCCC1	none
CC1CCc2sc(C(=O)NN=C3CCCC3)cc2C1 (centres undefined)	Myeloid diff 2 active (no result: ATG4B inhibitor) | Myeloid diff CP1 inactive | GFP autofluor inactive
CC(C)Cc1nc2oc3c(Cl)ncnc3c2c2c1CCCC2	none
Cc1cccc(N/C=C/C(=O)c2ccc(Cl)cc2)c1	none
O=C(CSc1n[nH]c(-c2ccncc2)n1)Nc1ccccc1Cl	none
COc1cc(/C=N/NC(=O)c2[nH]nc3c2CCc2ccccc2-3)ccc1O	none
COc1ccc2c(c1)-c1ccccc1S(=O)(=O)N2C(C)=O	none | Myeloid diff CP1 inactive | GFP autofluor inactive
CCOc1ccccc1C1CC(c2cccs2)=NN1S(C)(=O)=O (centres undefined)	Myeloid diff 2 active | Myeloid diff CP1 inactive | GFP autofluor 91.8
O=C1NCC(O)=C1C=NCCCO	none
Cc1ccc(NS(=O)(=O)c2cccc(C(=O)NCC3CCCO3)c2)cc1 (centres undefined)	none
CC(=O)N1CC=C2C(C#N)=C(N)C(C#N)(C#N)C(CCc3ccccc3)C2C1 (centres undefined)	Myeloid diff 2 active | Myeloid diff CP1 inactive | GFP autofluor inactive
COc1ccc(S(=O)(=O)N2CCOC2CNC(=O)C(=O)NCc2ccc(F)cc2)cc1OC (centres undefined)	none
O=C(N/N=C/c1ccc[nH]1)c1ccc(COc2cccc3cccnc23)cc1	Myeloid diff 2 active | Myeloid diff CP1 inactive | GFP autofluor inactive
CCn1c2ccccc2c2cc(N=C3SC(CC(=O)Nc4ccccc4OC)C(=O)N3C)ccc21 (centres undefined)	Myeloid diff 2 active | Myeloid diff CP1 inactive | GFP autofluor inactive
O=C(Nc1ccncc1)c1cccc(S(=O)(=O)N2CCN(c3ccc(F)cc3)CC2)c1	none | Myeloid diff CP1 inactive | GFP autofluor inactive
COc1ccc(-n2c(N)c(C(=O)NCc3ccco3)c3nc4ccccc4nc32)c(OC)c1	Myeloid diff 2 active | Myeloid diff CP1 inactive | GFP autofluor inactive
Cc1onc(-c2c(Cl)cccc2Cl)c1C(=O)NCc1ccc(S(N)(=O)=O)cc1	none | Myeloid diff CP1 inactive | GFP autofluor inactive
Cc1cccc(C)c1-n1nnnc1C1(C)CCC(=O)N1c1ccc(N2CCOCC2)cc1 (centres undefined)	none (no result: ATG4B inhibitor, CHRM1 antagonist, M1 ag, M1 PAM)
CCn1c(=O)n(CC(=O)N(C)Cc2ccccc2)c(=O)c2ccccc21	Myeloid diff 2 active | Myeloid diff CP1 inactive | GFP autofluor inactive
O=C(CNC(=O)OCc1ccccc1)NC1CCCCCCC1	Myeloid diff 2 active | Myeloid diff CP1 inactive | GFP autofluor inactive
Cc1nc(SCC(=O)NCC2CCCO2)c2cc(-c3ccccc3)sc2n1 (centres undefined)	none | Myeloid diff CP1 inactive | GFP autofluor inactive
O=C1COc2ccc3ccccc3c21	none | Myeloid diff CP1 inactive | GFP autofluor inactive
O=C(CNC(=O)c1ccncc1)Nc1ccc(F)c(F)c1	Myeloid diff 2 inconclusive
CC(=O)NC1CC2CCCC(C1)N2S(=O)(=O)c1cccc(F)c1 (centres undefined)	Myeloid diff 2 active | Myeloid diff CP1 inactive | GFP autofluor inactive
CC1(C)CNC(=O)C=C(c2ccccc2)C1	Myeloid diff 2 active | Myeloid diff CP1 inactive | GFP autofluor inactive
Cc1ccc(/C=C/C(=O)c2c(C)cc(C)[nH]c2=O)cc1	none
CC(C(=O)N1CCc2ccccc21)N1CCN(c2cccc(C(F)(F)F)c2)CC1 (centres undefined)	Myeloid diff 2 active | Myeloid diff CP1 inactive | GFP autofluor inactive
